Measurements from PubChem BioAssay (EPA / NIEHS).
Several values for one entry are separate records, joined by “and”; a condition that tells them apart may be missing. Identical values can stand only once. Inconclusive results are not listed. More than one record can exist for a structure, and the calls need not agree. Activity calls are given as the source filed them. Rule for the calls, unless noted: active = hit-call score of the fitted dose curve at least 0.9, where 1 is the maximum; inactive = score below 0.9.

Experiments:
[1] = ATG_TAL_CIS: Attagene CIS-FACTORIAL HepG2 Assay for human TAL Basal Promoter (AID 2282966); details: HepG2 Attagene cis-factorial TAL promoter reporter; actives raise or lower the signal;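 note: background control endpoint measuring basal TAL promoter reporter mRNA not a specific factor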
Summary of the method: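 Fluorescence of labelled reporter cDNA fragments, resolved by capillary electrophoresis, gave the readout. Human HepG2 liver cells carried transiently transfected cis-element reporter units and were treated for 24 hours; activity was fitted bidirectionally against DMSO.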

[2] = ATG_TGFb_CIS: Attagene CIS-FACTORIAL HepG2 Assay for human Transforming Growth Factor (TGF) (AID 2282967); details: HepG2 Attagene CIS TGFb reporter, mRNA transcription; actives raise or lower the signal
Summary of the method: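 HepG2 cells transiently transfected with cis-promoter-driven multiple reporter units measure endogenous TF activity; reporter mRNA quantified at 24 h by RT-PCR, FAM labeling, HpaI digestion and capillary electrophoresis. Bidirectional fit vs DMSO.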

[3] = ATG_VDRE_CIS: Attagene CIS-FACTORIAL HepG2 Assay for human Vitamin D Receptor Element (VDRE) (AID 2282968); details: HepG2 VDRE cis-reporter transcription, actives raise or lower the signal
Summary of the method: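 HepG2 cells transiently transfected with cis-element reporter units, dosed 24 h; reporter mRNA measured by RT-PCR, 6-FAM labeling, HpaI digestion and capillary electrophoresis. Activity fitted bidirectionally against DMSO baseline.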

[4] = target: Estrogen receptor (Homo sapiens) (UniProt P03372); experiment: ATG_ERa_TRANS: Attagene TRANS-FACTORIAL HepG2 Assay for human Estrogen Receptor alpha (ERa) (AID 2282970; active = hit-call score of the fitted dose curve at least 0.9, where 1 is the maximum); details: HepG2 Attagene TRANS ERa GAL4 reporter, mRNA
Summary of the method: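 Human liver HepG2, transient transfection of multiple GAL4-UAS reporter units; TRANS format (exogenous NR-Gal4 chimera). 24 h dosing. Readout: reporter mRNA, RT-PCR, 6-FAM primer extension, HpaI digest, capillary electrophoresis. Positive direction vs DMSO.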

[5] = target: X-box-binding protein 1 (Homo sapiens) (UniProt P17861); experiment: ATG_Xbp1_CIS: Attagene CIS-FACTORIAL HepG2 Assay for human X-box Binding Protein 1 (XBP1) (AID 2282972); details: HepG2 XBP1 cis-element reporter, Attagene multiplex; actives raise or lower the signal
Summary of the method: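 HepG2 cells transiently transfected with cis-regulated multiple reporter transcription units; endogenous transcription factor activity measured 24 hours after chemical dosing. Reporter mRNA quantified by RT-PCR, 6-FAM primer extension, HpaI digestion and capillary electrophoresis; bidirectional fitting versus DMSO.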

[6] = target: Glucocorticoid receptor (Homo sapiens) (UniProt P04150); experiment: ATG_GR_TRANS: Attagene TRANS-FACTORIAL HepG2 Assay for human Glucocorticoid Receptor (GR) (AID 2282978; active = hit-call score of the fitted dose curve at least 0.9, where 1 is the maximum;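 note: activators score as hits since higher reporter transcript over DMSO is fitted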); details: HepG2 Attagene TRANS GR reporter, mRNA transcription
Summary of the method: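 HepG2 cells transiently transfected with multiplexed reporter units in which chimeric NR-GAL4 proteins drive GAL4-UAS reporters; 24 h compound exposure. Reporter mRNA measured by RT-PCR, 6-FAM labelling, HpaI digestion and capillary electrophoresis; gain-of-signal fitted versus DMSO.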

[7] = target: Bile acid receptor (Homo sapiens) (UniProt Q96RI1); experiment: ATG_FXR_TRANS: Attagene TRANS-FACTORIAL HepG2 Assay for Farnesoid X Receptor (FXR) (AID 2282979; active = hit-call score of the fitted dose curve at least 0.9, where 1 is the maximum;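 note: hits raise reporter mRNA above DMSO so AC50 marks FXR activation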); details: HepG2 Attagene TRANS FXR-GAL4 reporter transcription
Summary of the method: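 Transient transfection of HepG2 with multiplexed GAL4-UAS reporter units; exogenous FXR-GAL4 chimera. Dose 24 h → TriZol RNA → oligo(dT) RT → PCR, 6-FAM primer extension, HpaI cut → CE. Gain vs DMSO.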

[8] = target: Oxysterols receptor LXR-alpha (Homo sapiens) (UniProt Q13133); experiment: ATG_LXRa_TRANS: Attagene TRANS-FACTORIAL HepG2 Assay for human Liver X Receptor alpha (LXRa) (AID 2282980; active = hit-call score of the fitted dose curve at least 0.9, where 1 is the maximum); details: HepG2 Attagene TRANS reporter, LXRa transactivation
Summary of the method: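 Transfect HepG2 with GAL4-UAS multiplex reporter constructs (TRANS format, chimeric receptor-GAL4); treat 24 h; extract RNA, reverse-transcribe, PCR-amplify, FAM-label, HpaI-digest; resolve fragments by capillary electrophoresis. Upward response vs DMSO.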

[9] = target: Oxysterols receptor LXR-beta (Homo sapiens) (UniProt P55055); experiment: ATG_LXRb_TRANS: Attagene TRANS-FACTORIAL HepG2 Assay for human Liver X Receptor beta (LXRb) (AID 2282981; active = hit-call score of the fitted dose curve at least 0.9, where 1 is the maximum); details: HepG2 Attagene TRANS GAL4-LXRb reporter, mRNA
Summary of the method: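 HepG2 cells transiently transfected with multiple reporter transcription units carrying chimeric NR-Gal4 proteins acting on GAL4-UAS reporters; compound exposure 24 h. Reporter mRNA quantified by RT-PCR, 6-FAM labelling, HpaI digestion and capillary electrophoresis; gain of signal versus DMSO.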

[10] = ATG_M_32_TRANS: Attagene TRANS-FACTORIAL HepG2 Assay for M32 Transcription Factor (Internal Marker) (AID 2282984; active = hit-call score of the fitted dose curve at least 0.9, where 1 is the maximum;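 note: transcript level of a background control reporter unit measured by RT-PCR and capillary electrophoresis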); details: HepG2 Attagene TRANS M32 internal marker reporter
Summary of the method: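 HepG2 cells transiently transfected with multiple GAL4-UAS reporter transcription units, dosed for 24 hours; reporter mRNA quantified by RT-PCR, 6-FAM primer extension, HpaI digestion and capillary electrophoresis. Gain-of-signal fitted versus DMSO baseline; internal background-control marker.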

[11] = target: Transcriptional activator Myb (Homo sapiens) (UniProt P10242); experiment: ATG_Myb_CIS: Attagene CIS-FACTORIAL HepG2 Assay for human Myeloblastosis (Myb) Proto-Oncogene Transcription Factor (AID 2282986); details: HepG2 Attagene CIS-FACTORIAL Myb reporter transcription; actives raise or lower the signal
Summary of the method: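 HepG2 cells were transiently transfected with cis-regulated multiple reporter transcription units reflecting endogenous Myb activity, then exposed to compound for 24 hours. Reporter mRNA was measured by RT-PCR with capillary electrophoresis; bidirectional fitting versus DMSO baseline.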

[12] = target: Nuclear respiratory factor 1 (Homo sapiens) (UniProt Q16656); experiment: ATG_NRF1_CIS: Attagene CIS-FACTORIAL HepG2 Assay for human Nuclear Respiratory Factor 1 (NRF1) Orphan Gene (AID 2282987); details: HepG2 NRF1 cis-element reporter, Attagene multiplex; actives raise or lower the signal
Summary of the method: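 HepG2 cells transiently transfected with multiple reporter transcription units under cis-regulatory promoter control, so endogenous transcription-factor activity is read. After 24 h compound exposure, reporter mRNA quantified by RT-PCR, fluorescent labelling, HpaI digestion and capillary electrophoresis; bidirectional fitting versus DMSO.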

[13] = ATG_NFI_CIS: Attagene CIS-FACTORIAL HepG2 Assay for human Nuclear Factor I (NFI) (AID 2282989); details: HepG2 cis-regulatory reporter, NFI response element transcription; actives raise or lower the signal
Summary of the method: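 Endogenous TF activity in HepG2 cells transiently transfected with cis-element-driven multiplexed reporter units, read 24 h after dosing. Reporter mRNA quantified by RT-PCR, 6-FAM labelling, HpaI digestion and capillary electrophoresis; bidirectional fit versus DMSO.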

[14] = ATG_GAL4_TRANS: Attagene TRANS-FACTORIAL HepG2 Assay for GAL4 (Internal Marker) (AID 2282976; active = hit-call score of the fitted dose curve at least 0.9, where 1 is the maximum); details: HepG2 Attagene TRANS GAL4 internal marker reporter
Summary of the method: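 First, HepG2 cells were transfected with reporter units under GAL4-UAS control. Next, they were treated with chemical for 24 h. Finally, RNA was reverse-transcribed, PCR-amplified, FAM-labelled and resolved by capillary electrophoresis, with induction scored against DMSO.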

[15] = target: Hepatocyte nuclear factor 4-alpha (Homo sapiens) (UniProt P41235); experiment: ATG_HNF4a_TRANS: Attagene TRANS-FACTORIAL HepG2 Assay for human Hepatocyte Nuclear Factor 4 alpha (HNF4a) (AID 2282982; active = hit-call score of the fitted dose curve at least 0.9, where 1 is the maximum); details: HepG2 HNF4a transactivation reporter, mRNA readout
Summary of the method: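 HepG2 cells transiently transfected with multiplexed GAL4-UAS reporter units responsive to chimeric NR-GAL4 proteins; compound exposure 24 h. Reporter mRNA quantified by RT-PCR, 6-FAM labelling, HpaI digestion and capillary electrophoresis; gain of signal versus DMSO baseline.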

[16] = ATG_M_06_TRANS: Attagene TRANS-FACTORIAL HepG2 Assay for M06 Transcription Factor (Internal Marker) (AID 2282983; active = hit-call score of the fitted dose curve at least 0.9, where 1 is the maximum;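 note: reporter transcript level by RT-PCR then capillary electrophoresis fluorescence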); details: HepG2 Attagene TRANS M06 internal marker reporter
Summary of the method: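 Transfect HepG2 with MRTUs → dose compounds 24 h → isolate RNA, oligo(dT) RT → PCR with reporter primers → 6-FAM primer extension → HpaI digest → CE fragment analysis. Positive direction vs DMSO.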

[17] = ATG_M_19_TRANS: Attagene TRANS-FACTORIAL HepG2 Assay for M19 Transcription Factor (Internal Marker) (AID 2282974; active = hit-call score of the fitted dose curve at least 0.9, where 1 is the maximum); details: HepG2 Attagene TRANS-FACTORIAL M19 internal marker reporter
Summary of the method: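 HepG2 cells transiently transfected with multiple GAL4-UAS reporter transcription units were exposed to chemicals for 24 h. Reporter mRNA was read by RT-PCR, 6-FAM primer extension, HpaI digestion and capillary electrophoresis; gain of signal fitted relative to DMSO.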

[18] = target: Steroid hormone receptor ERR1 (Homo sapiens) (UniProt P11474); experiment: ATG_ERRa_TRANS: Attagene TRANS-FACTORIAL HepG2 Assay for human Estrogen-Related Receptor alpha (ERRa) (AID 2282971; active = hit-call score of the fitted dose curve at least 0.9, where 1 is the maximum); details: HepG2 Attagene TRANS reporter, ERRa transactivation
Summary of the method: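 Reporter transcript induction was quantified by RT-PCR and capillary electrophoresis of FAM-labelled, HpaI-cut products after 24 h treatment of HepG2 cells carrying transiently transfected GAL4-UAS reporter units and an exogenous ERRa-Gal4 fusion; activity scored as increase over DMSO.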

Measured: AC50

Sequence of Oxysterols receptor LXR-beta (Homo sapiens) (P55055 whole entry, looked up, the tested form may be a part): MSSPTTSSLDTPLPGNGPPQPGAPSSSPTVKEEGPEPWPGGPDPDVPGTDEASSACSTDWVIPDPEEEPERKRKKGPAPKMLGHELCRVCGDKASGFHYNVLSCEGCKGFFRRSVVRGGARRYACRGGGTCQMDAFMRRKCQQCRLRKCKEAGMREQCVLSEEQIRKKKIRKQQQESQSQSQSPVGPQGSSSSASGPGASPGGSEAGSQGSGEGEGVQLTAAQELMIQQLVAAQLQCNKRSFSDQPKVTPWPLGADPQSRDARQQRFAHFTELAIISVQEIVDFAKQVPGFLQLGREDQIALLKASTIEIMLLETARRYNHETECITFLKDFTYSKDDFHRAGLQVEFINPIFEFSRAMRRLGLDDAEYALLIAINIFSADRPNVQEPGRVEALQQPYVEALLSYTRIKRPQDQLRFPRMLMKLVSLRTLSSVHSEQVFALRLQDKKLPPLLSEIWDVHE
Sequence of Bile acid receptor (Homo sapiens) (Q96RI1 whole entry, looked up, the tested form may be a part): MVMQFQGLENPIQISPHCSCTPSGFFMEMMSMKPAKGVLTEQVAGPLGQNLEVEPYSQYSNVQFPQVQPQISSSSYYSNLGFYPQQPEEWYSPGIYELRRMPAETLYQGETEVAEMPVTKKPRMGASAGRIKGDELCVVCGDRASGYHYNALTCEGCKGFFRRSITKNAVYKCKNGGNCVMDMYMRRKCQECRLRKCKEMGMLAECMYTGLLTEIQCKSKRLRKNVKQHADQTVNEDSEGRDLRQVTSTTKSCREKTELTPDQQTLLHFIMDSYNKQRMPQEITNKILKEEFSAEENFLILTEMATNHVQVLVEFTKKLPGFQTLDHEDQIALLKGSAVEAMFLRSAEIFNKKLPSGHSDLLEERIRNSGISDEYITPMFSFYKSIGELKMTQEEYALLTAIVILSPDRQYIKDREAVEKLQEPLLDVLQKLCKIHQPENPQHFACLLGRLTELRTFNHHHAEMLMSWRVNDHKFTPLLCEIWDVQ
Sequence of Transcriptional activator Myb (Homo sapiens) (P10242 whole entry, looked up): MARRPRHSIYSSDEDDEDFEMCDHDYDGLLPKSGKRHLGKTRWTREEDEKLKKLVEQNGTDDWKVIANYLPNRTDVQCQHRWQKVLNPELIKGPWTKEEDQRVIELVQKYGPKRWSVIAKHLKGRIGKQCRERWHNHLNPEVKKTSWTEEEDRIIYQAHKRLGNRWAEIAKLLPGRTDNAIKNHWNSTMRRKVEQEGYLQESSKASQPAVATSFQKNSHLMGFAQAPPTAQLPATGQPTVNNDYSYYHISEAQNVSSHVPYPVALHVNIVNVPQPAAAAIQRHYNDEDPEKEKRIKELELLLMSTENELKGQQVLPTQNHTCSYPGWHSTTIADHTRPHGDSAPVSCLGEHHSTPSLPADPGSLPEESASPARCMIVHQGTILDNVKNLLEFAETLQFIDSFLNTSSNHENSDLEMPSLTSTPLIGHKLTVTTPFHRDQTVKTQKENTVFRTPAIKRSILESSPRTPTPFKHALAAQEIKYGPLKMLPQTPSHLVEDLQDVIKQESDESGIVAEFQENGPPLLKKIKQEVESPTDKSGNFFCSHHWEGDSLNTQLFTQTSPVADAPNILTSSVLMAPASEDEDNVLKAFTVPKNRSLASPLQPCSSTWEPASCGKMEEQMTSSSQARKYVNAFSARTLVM
Sequence of Hepatocyte nuclear factor 4-alpha (Homo sapiens) (P41235 whole entry, looked up, the tested form may be a part): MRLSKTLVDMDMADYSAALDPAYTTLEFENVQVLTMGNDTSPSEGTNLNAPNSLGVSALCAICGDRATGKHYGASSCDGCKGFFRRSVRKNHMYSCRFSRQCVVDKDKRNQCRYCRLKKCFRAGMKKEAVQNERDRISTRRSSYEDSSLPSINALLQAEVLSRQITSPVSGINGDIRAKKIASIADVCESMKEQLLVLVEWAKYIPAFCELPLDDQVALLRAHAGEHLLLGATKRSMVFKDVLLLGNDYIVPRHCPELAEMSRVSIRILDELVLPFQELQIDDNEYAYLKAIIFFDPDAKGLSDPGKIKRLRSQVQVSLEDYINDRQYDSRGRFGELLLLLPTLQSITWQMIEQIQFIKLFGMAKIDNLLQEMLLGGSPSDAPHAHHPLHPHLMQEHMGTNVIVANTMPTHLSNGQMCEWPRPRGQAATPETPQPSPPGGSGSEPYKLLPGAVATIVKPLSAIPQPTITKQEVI
Sequence of Oxysterols receptor LXR-alpha (Homo sapiens) (Q13133 whole entry, looked up, the tested form may be a part): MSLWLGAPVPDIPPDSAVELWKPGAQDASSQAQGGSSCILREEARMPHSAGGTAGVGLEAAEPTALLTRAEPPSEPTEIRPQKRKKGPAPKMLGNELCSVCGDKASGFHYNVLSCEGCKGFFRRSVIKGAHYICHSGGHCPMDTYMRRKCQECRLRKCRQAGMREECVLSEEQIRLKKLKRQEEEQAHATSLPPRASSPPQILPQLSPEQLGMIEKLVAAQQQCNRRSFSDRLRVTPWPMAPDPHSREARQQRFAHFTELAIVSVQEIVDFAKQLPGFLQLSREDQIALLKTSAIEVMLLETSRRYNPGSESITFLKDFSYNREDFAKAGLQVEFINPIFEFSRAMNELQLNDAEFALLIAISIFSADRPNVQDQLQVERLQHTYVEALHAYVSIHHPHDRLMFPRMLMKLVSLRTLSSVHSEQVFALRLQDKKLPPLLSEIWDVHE
Sequence of Nuclear respiratory factor 1 (Homo sapiens) (Q16656 whole entry, looked up): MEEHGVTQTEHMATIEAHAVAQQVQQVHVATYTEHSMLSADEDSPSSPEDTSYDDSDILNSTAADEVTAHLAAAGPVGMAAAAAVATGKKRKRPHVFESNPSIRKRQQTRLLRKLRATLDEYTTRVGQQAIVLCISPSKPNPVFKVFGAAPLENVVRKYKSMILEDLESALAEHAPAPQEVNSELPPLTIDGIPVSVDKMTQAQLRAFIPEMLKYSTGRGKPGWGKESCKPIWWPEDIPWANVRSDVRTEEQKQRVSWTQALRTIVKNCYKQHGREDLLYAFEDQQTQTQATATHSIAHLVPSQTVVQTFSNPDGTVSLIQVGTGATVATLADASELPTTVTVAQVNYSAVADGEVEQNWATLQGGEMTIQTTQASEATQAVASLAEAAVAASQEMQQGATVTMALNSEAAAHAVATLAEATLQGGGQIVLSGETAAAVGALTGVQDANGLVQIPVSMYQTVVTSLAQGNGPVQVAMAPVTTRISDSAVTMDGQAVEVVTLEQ
Sequence of Estrogen receptor (Homo sapiens) (P03372 whole entry, looked up, the tested form may be a part): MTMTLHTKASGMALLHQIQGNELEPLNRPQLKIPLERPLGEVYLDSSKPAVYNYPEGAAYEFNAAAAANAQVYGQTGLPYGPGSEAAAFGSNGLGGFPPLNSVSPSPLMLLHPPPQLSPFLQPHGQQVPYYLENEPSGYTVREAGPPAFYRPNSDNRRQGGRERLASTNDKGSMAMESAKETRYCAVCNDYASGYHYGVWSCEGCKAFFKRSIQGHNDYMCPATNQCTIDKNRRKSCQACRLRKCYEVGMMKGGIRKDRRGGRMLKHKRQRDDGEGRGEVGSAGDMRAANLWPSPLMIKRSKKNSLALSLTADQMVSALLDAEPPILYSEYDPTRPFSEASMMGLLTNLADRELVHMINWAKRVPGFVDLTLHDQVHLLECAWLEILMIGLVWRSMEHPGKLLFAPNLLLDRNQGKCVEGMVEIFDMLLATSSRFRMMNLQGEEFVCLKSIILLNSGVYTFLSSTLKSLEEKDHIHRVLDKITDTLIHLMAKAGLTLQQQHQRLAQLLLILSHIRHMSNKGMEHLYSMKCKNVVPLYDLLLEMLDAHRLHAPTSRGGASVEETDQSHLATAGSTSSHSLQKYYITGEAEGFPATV
Sequence of Glucocorticoid receptor (Homo sapiens) (P04150 whole entry, looked up, the tested form may be a part): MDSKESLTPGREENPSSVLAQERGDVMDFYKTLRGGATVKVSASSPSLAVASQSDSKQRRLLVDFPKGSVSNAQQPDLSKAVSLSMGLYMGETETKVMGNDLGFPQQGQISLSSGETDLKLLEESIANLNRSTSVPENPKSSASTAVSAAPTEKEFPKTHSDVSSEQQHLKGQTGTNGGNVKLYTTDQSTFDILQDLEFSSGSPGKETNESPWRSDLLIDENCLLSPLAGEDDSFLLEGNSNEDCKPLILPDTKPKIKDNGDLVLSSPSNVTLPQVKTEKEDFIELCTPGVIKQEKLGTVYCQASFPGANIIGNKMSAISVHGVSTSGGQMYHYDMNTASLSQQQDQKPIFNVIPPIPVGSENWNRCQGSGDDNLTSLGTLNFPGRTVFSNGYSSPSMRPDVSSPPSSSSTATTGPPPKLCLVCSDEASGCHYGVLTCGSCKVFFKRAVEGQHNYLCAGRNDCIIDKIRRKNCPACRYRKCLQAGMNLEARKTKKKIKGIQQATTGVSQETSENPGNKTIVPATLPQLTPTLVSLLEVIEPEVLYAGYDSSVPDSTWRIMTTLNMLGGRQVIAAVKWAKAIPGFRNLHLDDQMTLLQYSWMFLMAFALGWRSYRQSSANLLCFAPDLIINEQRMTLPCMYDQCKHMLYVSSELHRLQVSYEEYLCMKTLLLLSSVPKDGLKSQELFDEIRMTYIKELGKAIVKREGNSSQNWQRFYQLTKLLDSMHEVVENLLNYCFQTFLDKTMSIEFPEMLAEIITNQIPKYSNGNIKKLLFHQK
Sequence of X-box-binding protein 1 (Homo sapiens) (P17861 whole entry, looked up): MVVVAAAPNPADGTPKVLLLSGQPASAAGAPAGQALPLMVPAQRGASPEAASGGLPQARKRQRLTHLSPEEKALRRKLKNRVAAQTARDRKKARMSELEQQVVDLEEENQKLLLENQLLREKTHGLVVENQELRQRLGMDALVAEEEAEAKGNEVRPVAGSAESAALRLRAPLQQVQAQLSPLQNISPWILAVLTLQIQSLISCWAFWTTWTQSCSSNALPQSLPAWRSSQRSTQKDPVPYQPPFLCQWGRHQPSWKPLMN

CCCCCCCCCCCCc1ccccc1S(=O)(=O)O
not listed: [14] | [15] | [16] | [17] | [18]
inactive: all other assays above

CC[C@H](c1ccc(O)cc1)[C@@H](CC)c1ccc(O)cc1
inactive: [1] | [2] | [3] | [5] | [14] | [6] | [7] | [9] | [15] | [16] | [10] | [11] | [12] | [13]
active: [3] 3.47 µM and 2.97 µM

CC(O)CO (stereo not given)
not listed: [8] | [9] | [10] | [15] | [17] | [18]
inactive: all other assays above

OCCC(F)(F)C(F)(F)C(F)(F)C(F)(F)C(F)(F)C(F)(F)F
inactive: [1] | [2] | [4] | [5] | [14] | [6] | [7] | [8] | [9] | [16] | [10] | [11] | [12] | [13]
active: [2] 157 µM | [5] 134 µM | [13] 153 µM

CN(C)C=O
not listed: [3] | [6] | [15] | [18]
inactive: all other assays above

Cc1cc(CCN2CCN(c3nsc4ccccc34)CC2)cc2c1NC(=O)CC2(C)C
active: [3] 4.92 µM | [5] 11 µM
not listed: [8] | [10] | [14] | [17]
inactive: all other assays above

CCCCCCCCCCCCCC[N+](C)(C)C
inactive: [1] | [2] | [3] | [4] | [18] | [5] | [17] | [14] | [7] | [16] | [10] | [11] | [12] | [13]
active: [18] 25.7 µM | [5] 6.33 µM | [15] 43.7 µM and 40.9 µM
